Assay outcomes (PubChem BioAssay)
GAA inhib = blocks human lysosomal alpha-glucosidase; P10253; purified human GAA, 4-MU-alpha-glucoside fluorescence; Potency, µM (doses to about 76.9 µM), for the others: at the top dose activity change, negative = inhibition, most hits filed as inhibitors; actives 0.005% (n = 200,000);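 further: potency means the concentration at half of the fitted maximal effect; plate controls were uninhibited enzyme wells for no effect and no-enzyme background for full effect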
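Fluorogenic assay: 4 nM human alpha-glucosidase with 400 uM 4-methylumbelliferyl-alpha-D-pyranoside in 50 mM citrate/phosphate, 0.005% Tween-20, pH 5.0, 20 min at room temperature. Compounds tested up to 77 uM; AC50 from Hill fits.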
N370S GC mod = N370S glucocerebrosidase modulation, Gaucher chaperone candidate. actives 0.092% (n = 330,000). N370S GC spleen homogenate, 4MU-glucoside fluorescence. Potency, µM (top dose mostly 59.4 µM), without a hit: at the highest dose activity change, negative = inhibition, usual class: inhibitors;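 further: potency means the concentration at half of the fitted maximal effect; 0% = full enzyme activity and -100% = no enzyme basal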
aGal spleen mod = inhibits or activates alpha-galactosidase in human spleen homogenate | actives 0.008% (n = 240,000) | human spleen homogenate, 4MU-alpha-Gal fluorescence, 40 min | Potency, µM (series often up to 80 µM), for the others: at the highest dose activity change, negative = inhibition, actives largely listed as inhibitors | AID 2107;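 further: potency means the concentration at half of the fitted maximal effect; 0% = enzyme with vehicle and -100% = no enzyme basal signal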
Target sequence (P06280 32-429 limits assumed): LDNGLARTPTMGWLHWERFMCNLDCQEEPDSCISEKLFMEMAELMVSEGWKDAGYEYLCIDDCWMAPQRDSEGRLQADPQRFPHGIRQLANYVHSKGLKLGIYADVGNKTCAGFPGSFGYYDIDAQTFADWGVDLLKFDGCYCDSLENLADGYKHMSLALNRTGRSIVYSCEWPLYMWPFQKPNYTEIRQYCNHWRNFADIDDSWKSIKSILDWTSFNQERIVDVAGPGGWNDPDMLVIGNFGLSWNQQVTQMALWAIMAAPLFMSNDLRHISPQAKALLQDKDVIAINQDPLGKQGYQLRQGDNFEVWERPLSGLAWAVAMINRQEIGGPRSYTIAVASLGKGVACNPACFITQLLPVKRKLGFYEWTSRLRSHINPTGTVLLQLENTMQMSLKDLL
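Spleen homogenate 1 ug + cpd (titration) + 4-MU-alpha-D-galactopyranoside 1 mM; 37C 40 min; 50 mM citrate/phosphate pH 5.0, 0.01% Tween-20; stop pH 10; fluorescence 365/440; AC50 via Hill.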
GAA glycogen = GAA glycogen-cleavage inhibition or activation. actives 0.38% (n = 300,000). recombinant GAA, glycogen substrate, Amplex Red glucose oxidase fluorescence. Potency, µM (highest dose often 76.4 µM), without a hit: at the top dose activity change, negative = inhibition, usual class: inhibitors;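 further: potency means the concentration at half of the fitted maximal effect; 0% = full enzyme reaction and -100% = no-enzyme basal signal; the screen sought inhibitors and activators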
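Recombinant human enzyme (4 nM); glycogen substrate; 37 C, 40 min, pH 5.0. Readout: coupled glucose oxidase/Amplex Red fluorescence.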
GLA inh pH 4.5 = blocks human alpha-galactosidase A at pH 4.5 | P06280 | 230,000 tested, under 10 active | purified enzyme, 4-MU-alpha-Gal fluorescence, pH 4.5 | AID 1467 | activity change, negative = inhibition, % at 105 µM;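 further: 0% = full activity with enzyme and -100% = basal without enzyme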
aGlu spleen mod = inhibits or activates alpha-glucosidase in human spleen homogenate; human spleen homogenate, 4-MU-alpha-glucoside fluorescence; Potency, µM (titrated, usually from 79.9 µM), for inactives: at the top dose activity change, negative = inhibition, hits mostly inhibitors; actives 0.006% (n = 240,000); AID 2112;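 further: potency means the concentration at half of the fitted maximal effect; 0% = enzyme with vehicle and -100% = no enzyme basal signal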
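Compounds were titrated against alpha-glucosidase in spleen homogenate at pH 5.0, with 1 mM 4-methylumbelliferyl substrate for 40 min at 37 C. Reactions were quenched with pH 10 NaOH/glycine and fluorescence measured.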
* marks the source's active call; other numbers are inactive results; u = inconclusive; x = no result shown; [ ] = dose if it differs, or a comment. Most compounds without a hit are left out; they make up all but 0.41% or so of the library. The call rests on the fitted dose curve; in most records, active means well fitted curve in the direction sought with a large enough effect; inconclusive means small, poorly fitted or top-dose-only effect, or another doubt; inactive means no such curve, though single readings can be large; an effect the other way counts as inactive or inconclusive.

SMILES	GAA inhib	N370S GC mod	aGal spleen mod	GAA glycogen	GLA inh pH 4.5	aGlu spleen mod
CN1CCN(C(=O)Nc2cccc(Cl)c2)c2cccnc21	x	x	x	4.5µM*	x	x
C=CC[n+]1c(-c2ccccc2)csc1NC(C)(C)C	-3%	-2%	-7%	7%	-8	-9%
CO[C@@H]1c2cc(F)ccc2/C(=C\CCOC(=O)C/C=C/c2ccccc2)[C@H]1C	x	-3%	8%	x	-15	5%
CC(=O)/C=C(\C)Nc1ccccc1O	x	-21%	-3%	25µM*	-1	-12%
COc1ccc(C2CC(c3ccccc3)Oc3cc(OC)ccc32)cc1 (configuration not stated)	x	-3%	3%	x	x	-1%
COc1cc(/C=C2/NC(=O)N(Cc3ccccc3F)C2=O)ccc1Oc1ccc([N+](=O)[O-])cn1	0%	0%	-2%	-2%	-13	-2%
COc1ccc(N(CC(=O)NC2CCCC2)S(=O)(=O)c2c(C)[nH]c(=O)[nH]c2=O)cc1	0%	8.9µM*	2%	-1%	0	-2%
O=c1c(OC2OC(CO)C(O)C(O)C2O)c(-c2ccc(O)c(O)c2)oc2cc(O)cc(O)c12 (configuration not stated)	-1%[15.4 µM]	-13%	-5%	13µM*	-3	-1%
Oc1ccc(-c2nc3ccccn3c2NCc2ccco2)cc1	2%	u	3%	14µM*	-2	3%
Cc1cn([C@H]2C[C@@H](N=[N+]=[N-])[C@@H](CO)O2)c(=O)[nH]c1=O	x	1%	5%	x	0	-2%
Cc1cc(C)nc(NNC2=CC(=[N+]3CCCC3)CCC2)n1	-1%	1%	5%	2.2µM*	1	4%
N=c1c2c(-c3ccccc3)c(-c3ccccc3)n(Cc3ccccc3)c2ncn1CCCn1ccnc1	u	2.2µM*	1%	2%	-31	-2%
Cc1ccc(NC(=S)NNC(=S)NCc2ccccc2)cc1	-4%	10%	-11%	32µM*	1	-6%
Oc1ccc(C2Nc3cccc4cccc(c34)N2)c(O)c1	3%	-4%	8%	20µM*	-25	-5%
COC(=O)CCCCCNc1ccc(C(=O)OC)cc1N	u	-1%	7%	22µM*	-6	3%
CC(=O)NNc1nc2ccccc2s1	2%	4%	-7%	8.9µM*	3	-7%
COC(=O)C1=C(C(=O)OC)[C@@H]2N(C)c3ccc(OC)cc3[C@@]23C[C@@H](C(=O)OC)N(S(=O)(=O)c2ccc4c(c2)OCCN4C)C3=N1	x	3%[12.8 µM]	-5%[17.5 µM]	x	-4	4%[17.4 µM]
C[C@@H]1O[C@@H](Oc2c(-c3cc(O)c(O)c(O)c3)oc3cc(O)cc(O)c3c2=O)[C@H](O)[C@H](O)[C@H]1O	-3%[15.4 µM]	-6%	22%	3.2µM*	-9	-2%
Nc1cc(C(=O)O)ccc1Nc1ccc(F)c(F)c1	-6%	-4%	5%	12µM*	0	3%
CCc1ccccc1Nc1ccc(C(=O)O)cc1N	-5%	6%	0%	3.1µM*	-3	-13%
CC(C)C(=O)c1ccc(O)c(O)c1	x	-1%	-7%	7.1µM*	-7	1%
O=C(COc1ccc2ccccc2c1)N1CCN(c2ccccc2O)CC1	-9%	-23%	2%	14µM*	7	-3%
CC1(C)CC(=O)C2=C(C1)N=C1c3ccccc3C(=O)C1C2c1ccc(Cl)cc1 (configuration not stated)	1%	14µM*	3%	-5%	-18	-4%
CCN1CCN(CC(=O)N2CCCC(C(=O)c3ccc(Oc4ccccc4)cc3)C2)CC1 (configuration not stated)	7%	u	-4%	7.9µM*	2	-19%
Cc1ccc2c(C(=O)CNc3nncs3)c(C)[nH]c2c1	2%	-12%	-4%	28µM*	5	2%
SMILES	GAA inhib	N370S GC mod	aGal spleen mod	GAA glycogen	GLA inh pH 4.5	aGlu spleen mod
C#CCOCCOCCOCCNc1nc(N2CCN(C(=O)CCCCCCCCCCNC(=O)[C@H](CCCN=C(N)N)n3cc(C[C@@H](C)CC)nn3)CC2)nc(N2CCN(C(=O)CCCCCCCCCCNC(=O)[C@@H]([C@H](C)CC)n3cc(CCCCCN)nn3)CC2)n1	x	5.6µM*	x	x	x	x
O=C1CCCC/C1=C\Nc1ccc(O)cc1	-14%	u	4%	8.8µM*	5	-5%
CCCCN(CC)c1nc(C)nc2c1c(C)c(C)n2-c1c(C)cc(C)cc1C	x	2%	5%	x	x	-1%
CC(=O)/C(=N/Nc1ccccc1C)N1CCOCC1	-4%	-1%	9%	13µM*	-27	-3%
CC1=C(C(=O)N2CCCCC2)C(c2cccc(Cl)c2)n2c(nc3ccccc32)N1 (configuration not stated)	x	x	x	6%[76.3 µM]	x	x
Cc1c(C(=O)O)c2cc(O)ccc2n1-c1ccccc1	-3%	-4%	-21%	25µM*	5	-6%
COC(=O)[C@@H]1C[C@H]1[C@@H](NC(=O)c1ccc(Br)cc1)c1ccccc1	x	18%	-2%	x	4	0%
COc1cc(/C=N/NC(=O)NC2CCCCC2)cc(OC)c1O	x	7%	-4%	-9%	-10	-1%
CCOC(=O)Nc1sc(=S)n(C)c1C	3%	13%	3%	7.9µM*	-4	8%
COC(=O)C1C(O)CC[C@H]2CN3CCc4c([nH]c5ccccc45)C3C[C@H]12 (some centres not stated)	x	u	5%	x	3	8%
COC(=O)c1cc(Oc2ccc(C(=O)OC)cc2N)cc(C(=O)OC)c1	4%	3%	-2%	-8%	0	-3%
Cc1ccc(C)c(-c2nn(-c3cc(N4CCN(CCO)CC4)ccc3[N+](=O)[O-])c(=O)c3ccccc23)c1	7%	16µM*	1%	-3%	-4	-2%
O=C(Nc1sc2c(c1C(=O)Nc1ccccc1Cl)CCCC2)c1ccccc1F	x	x	x	-4%[76.3 µM]	x	x
COC(=O)[C@H](COC(C)(C)C)NC(=O)O[C@@H]1C(=O)c2cc(OC)ccc2O[C@H]1c1cccc(OC)c1	x	-15%	3%	x	-10	2%
COc1ccc(-c2nc(-c3ccccc3)c(-c3cc([N+](=O)[O-])ccc3C)[nH]2)cc1O	1%	-23%	4%	-25%	u	-4%
Oc1ccc2[nH]ccc2c1	-2%	-1%	20%	14µM*	-5	-15%
Cc1ccc(CN2C(=O)C(=O)c3cc(Br)cc(C)c32)cc1	x	x	x	13%[76.3 µM]	x	x
Cc1cccc2nc(-c3ccco3)c(Nc3ccc4c(c3)OCO4)n12	-3%	-7%	7%	u	3	4%
C=C(C)CC(C)(C)C	x	1%	4%	x	x	-4%
Cc1[nH]c2ccccc2c1/C=N/NC(N)=S	x	-11%	9%	u	-1	-26%
Cc1ccc(-n2c(=O)c3ccc(C(=O)NCc4ccco4)cc3n(Cc3ccccc3Cl)c2=O)cc1	x	x	x	-6%[76.3 µM]	x	x
C#CCOCCOCCOCCNc1nc(N2CCN(C(=O)[C@H](C)n3cc(CCCN=C(N)N)nn3)CC2)nc(N2CCN(C(=O)[C@H](CCCCN)n3cc(CCCC)nn3)CC2)n1	-2%	1%	0%	3%	1	-8%
CCOc1ccc(C(=O)N2CCC(c3nc4ccccc4o3)CC2)cc1	x	x	x	6%[76.3 µM]	x	x
Cc1ccc(Nc2c(-c3ccc(C)o3)nc3cnccn23)cc1	-2%	0%	3%	-17%	-2	5%
